T1: UNK ZnF1-6 (called full-length) (human, UniProt Q9C0B0 30-357)
T1 sequence: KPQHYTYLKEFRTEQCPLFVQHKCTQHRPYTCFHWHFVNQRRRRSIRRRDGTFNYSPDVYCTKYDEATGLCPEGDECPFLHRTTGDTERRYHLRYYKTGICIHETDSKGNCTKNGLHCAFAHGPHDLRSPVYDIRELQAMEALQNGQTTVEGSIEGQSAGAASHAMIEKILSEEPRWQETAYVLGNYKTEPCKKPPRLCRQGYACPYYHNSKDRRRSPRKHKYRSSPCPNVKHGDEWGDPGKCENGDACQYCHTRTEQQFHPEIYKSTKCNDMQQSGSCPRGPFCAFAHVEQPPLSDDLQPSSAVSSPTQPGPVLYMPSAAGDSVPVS

B1: chr1:93180074:93180188:-|CDS|ENSG00000117500|unk|total|mutant (ssRNA)
RNA: GGGAGUUCUACAGUCCGACGAUCCUGGCCGCUCUGCCUCCGGUGCUGCUGCCUGGGGCGGCCGGCUUCACACCUUCCCUCGACCGCGACUUCACCUUUACCCUUCCCGCCGGCCAGAAGGAGUGCUUCUACCAGCCCAUGCCCCAACAGAGGAUUGAGCAUCA
B2: chr11:11963431:11963477:-|3pUTR|ENSG00000050165|msi1_unk|FALSE|overlapping (ssRNA)
RNA: GGGAGUUCUACAGUCCGACGAUCUUGACACUGUCCCUCUUUGGCAGUUGCAUUAGUAACUUUGAAAGGUAUAUGACUGAGCGUAGCAUACAGGUUAACCUGCAGAAACAGUACUUAGGUAAUUGUAGGGCGAGGAUUAUAAAUCAACAGAGGAUUGAGCAUCA
B3: ENSG00000124766:be:win_2951|3pUTR|ENSG00000124766|bound_else_gene|NA|bound_elsewhere_windowed (ssRNA)
RNA: GGGAGUUCUACAGUCCGACGAUCCUUUAUUCCUUCCUUUUCCUUUUUUUCUUUUUUUUUUCUUUUUUUUUUUUUUUUUUUGGUAGUUGUUGUUACCCACGCCAUUUUACGUCUCCUUCACUGAAGGGCUAGAGUUUUAACUUUCAACAGAGGAUUGAGCAUCA
B4: chr11:130144177:130144243:+|3pUTR|ENSG00000084234|msi1_unk|total|mutant (ssRNA)
RNA: GGGAGUUCUACAGUCCGACGAUCAUGAGGGUGUCCGCUGCUGCUUUCCUUCGGAAUCCAGUGCUUCCACAGAGAUCCGCCUGCCGCUUAUAUUUGACAUUCUUCACUGUCUGUUGUUUACCUACCGCCGCUUUUUACCGUUCACAACAGAGGAUUGAGCAUCA
B5: chr1:965281:965395:+|3pUTR|ENSG00000187961|unk|total|mutant (ssRNA)
RNA: GGGAGUUCUACAGUCCGACGAUCCCAUCCGUUCACGUCUCUGCAUCCAUUCCUUCAUGUCUUUAUUCCGUUGUUUAUUUAUUCCGUUAUUUAUCUUAUUUAUUGAGGGGUGAGGAGUGCCACGGCUGCCCGUUUACACCUUUACAACAGAGGAUUGAGCAUCA
B6: chr8:47773456:47773635:-|3pUTR|ENSG00000253729|msi1_unk|FALSE|overlapping (ssRNA)
RNA: GGGAGUUCUACAGUCCGACGAUCGUUUUUUCCUUUCAUUUUAUUCUCUUCUAGUUUUGACAUUUUAUGAUAGAUUUGCUCUCUAGAAGGAAACGUCUUUAUUUAGGAGGGCAAAAAUUUUGGUCAUAGCAUUCACUUUUGCUACAACAGAGGAUUGAGCAUCA
B7: ENSG00000124766:be:win_3001|3pUTR|ENSG00000124766|bound_else_gene|NA|bound_elsewhere_windowed (ssRNA)
RNA: GGGAGUUCUACAGUCCGACGAUCUUUUUUUGGUAGUUGUUGUUACCCACGCCAUUUUACGUCUCCUUCACUGAAGGGCUAGAGUUUUAACUUUUAAUUUUUUAUAUUUAAAUGUAGACUUUUGACACUUUUAAAAAACAAAAACAACAGAGGAUUGAGCAUCA
B8: chr1:965281:965395:+|3pUTR|ENSG00000187961|unk|FALSE|unique (ssRNA)
RNA: B5 RNA with C67U, C68A, C83U, C84A
B9: chr2:73730642:73730743:-|CDS|ENSG00000144034|unk|FALSE|unique (ssRNA)
RNA: GGGAGUUCUACAGUCCGACGAUCUUCAGACGUAGGAAACAAUGGUUAAUGAUCUUGUGUUUUUUUUUUCAUUUUUUUUCUCUUAGAUUUCAGAGGCUUUGAAAAAAUUUGGUAUCUCAGCAAAUGACACUUCAAUUCUAAUUGCAACAGAGGAUUGAGCAUCA
B10: chr1:17407970:17408071:-|3pUTR|ENSG00000179051|msi1|FALSE|unique (ssRNA)
RNA: GGGAGUUCUACAGUCCGACGAUCGGGUACCGUUCUGCUGACCCAGCUCCCUUUAGUCACGUUUGCUUGGCUCUGGUACCAAAUAGUUGGGAUUACCGAAGAGUCCCCUUCCUUGCGUGUCAGCACGGAUGCUGUGACUGCCACCAACAGAGGAUUGAGCAUCA
B11: chr15:34978960:34979061:-|3pUTR|ENSG00000198146|msi1|FALSE|unique (ssRNA)
RNA: GGGAGUUCUACAGUCCGACGAUCGCCCUCUGUAUCCAUGUACUCUGCAUCUGUGGAUUAAACCAAUUGCAGAUCAAAAAUAUUAGAAAAAAUAAAAAUAAUACAAAUAAAAAUACAGUAUAACAGUUAUUUAAAUAGCAUUUACAACAGAGGAUUGAGCAUCA
B12: chr6:142752714:142752806:-|3pUTR|ENSG00000010818|msi1_unk|total|mutant (ssRNA)
RNA: GGGAGUUCUACAGUCCGACGAUCUUUUCUUUACUUUGCUUAUAUUCUUAUAAGCAUUUUUCCGCAGUAAUUUGUACAUAUUUCCGAAUUUGUGUAUCUGCUUUGUAAUAAAUGUAAUUUCUUUCCUUUUUUGGACACUUGGAUCAACAGAGGAUUGAGCAUCA
B13: chr4:138167974:138168075:-|3pUTR|ENSG00000151012|msi1|FALSE|unique (ssRNA)
RNA: GGGAGUUCUACAGUCCGACGAUCCACAAAAUCUGCAUUGUCCAUGUGAGUAAAGUAAAAUAAUUCCUGUUAUUUUUUUCUGUUAGAAAUAAGUAUGGAGGAUAUGUUUUUAAAAAUUUAUGAGUUAAUUGAAAUAUCCAUAUACAACAGAGGAUUGAGCAUCA
B14: chr10:110135209:110135310:+|3pUTR|ENSG00000148700|msi1|FALSE|bound_elsewhere (ssRNA)
RNA: GGGAGUUCUACAGUCCGACGAUCCUCUCUAUUGGAAGAUUUUUUUAAUGUUCUACAUCAUUUAUGUUGUAUUACAAUGUAUGUAGAAAUAGUAACCUGUGAACUAUGCUUUUCCAUAACUUUUUAAAAAUAUAUAUAUCUAAACAACAGAGGAUUGAGCAUCA
B15: chr10:62095068:62095169:+|3pUTR|ENSG00000150347|msi1|total|mutant (ssRNA)
RNA: GGGAGUUCUACAGUCCGACGAUCCCAUUUGCUUCAAUUAAUUAUUUACCUUCCUGUGGAAUAAUAUAUAUAUAUAUAUUUAACCGAACCACCGACCGACCCGCCGAAUUCCGAUUAUAAAUGUGUGAGUGCAGAUUAUCCUGCCAACAGAGGAUUGAGCAUCA
B16: chr5:72209348:72209524:+|3pUTR|ENSG00000131711|msi1_unk|FALSE|overlapping (ssRNA)
RNA: GGGAGUUCUACAGUCCGACGAUCUUAUGUCUUAUAAUCCUGCAUCACUUCUAUCCUAUCCAGUCAUAUCUAAUGUAGAAAAUUAGUUUCCAGUGAAAGUAAUAUGUAGUGCUUUUAUGAUAUUUGUGUGCAAUAUCCCCUCUUCAACAGAGGAUUGAGCAUCA
B17: chr21:34788506:34788607:-|3pUTR|ENSG00000159216|msi1|FALSE|unique (ssRNA)
RNA: GGGAGUUCUACAGUCCGACGAUCUUGUUAAUGCCUAUAACUUUUUUUCAAUUUUUUUGUGUGUGUUUCUAAGGACUUUUUCUUAGGUUUGCUAAAUACUGUAGGGAAAAAAAUGCUUCUUUCUACUUUGUUUAUUUUAGACUUCAACAGAGGAUUGAGCAUCA
B18: chr10:95311796:95311897:-|3pUTR|ENSG00000095637|unk|FALSE|unique (ssRNA)
RNA: GGGAGUUCUACAGUCCGACGAUCCAGACAUAGAUUUUUCUGUUCAUUUAUUUUUCUUCAUUGCAGUGGAUUGAUUUGAUAAAUAGAUGUGUUGAAUUACUACAUUUGCUGUACAUAUUAUUUAAUAAACUUUAUUCAGAAUUGCAACAGAGGAUUGAGCAUCA

Where a chain is given by its changes, count along the chain named. Over roughly 5,800 sequences, “enrichment r” has its median near 0.68; the highest 2% begin near 11. Only a selection was taken, and the highest values are over-represented in it overall.

For this assay, the target named is T1, UNK ZnF1-6 (called full-length). In words: nsRBNS (natural sequence RNA bind-n-seq); RBNS binding buffer (assumed for nsRBNS): 25 mM Tris pH 7.5, 150 mM KCl, 3 mM MgCl2, 0.01% Triton X-100, 500 ug/ml BSA, 20 U/ml SUPERase-In, 4 C; UNK is unkempt and MSI1 is Musashi-1; names of the RNAs are library labels; protein concentration not given here; high values mean tight binding.
As to B1, the binding signal was 0.868 enrichment R. The figure for B2 is 0.884 enrichment R. Molecule B3 had a binding signal of 35.6 enrichment R. B4: the binding signal was 0.644 enrichment R. Molecule B5 returned a binding signal of 5.63 enrichment R. The molecule B6 came in with a binding signal of 5.42 enrichment R. In turn, B7 registered a binding signal of 4.11 enrichment R. Molecule B8 came in with a binding signal of 199 enrichment R. Molecule B9 yielded a binding signal of 1.44 enrichment R. B10 displayed a binding signal of 2 enrichment R. The molecule B11 had a binding signal of 22.2 enrichment R. In the case of B12, the binding signal amounted to 0.576 enrichment R.

Molecule B13 registered a binding signal of 1.08 enrichment R.

The molecule B14 yielded a binding signal of 7.46 enrichment R. On to B15, for which the binding signal worked out at 2.12 enrichment R. The molecule B16 returned a binding signal of 1.93 enrichment R.

B17 displayed a binding signal of 2.15 enrichment R.

The molecule B18 returned a binding signal of 2.42 enrichment R.

Values taken from publication PMC12136788.
